Where a name gives a salt, the structure may show the parent alone.
Experiments:
Test in all cases: phenotypically active (imaging signature differs from DMSO and reproducible) at any of 0.3-9 uM (binary (1 = active, 0 = inactive)); higher = active
Settings in all cases: treatment time: 24 h
[1] = tested on: A549-ACTB-RAB5A
In short: (§1)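 Fifteen reporter lines derived from A549, HepG2 and WPMY1 cells by gene editing, carrying BFP for segmentation plus GFP and RFP/FusionRed markers, were exposed to 0.3, 1, 3 or 9 µM for 24 h in four wells each and imaged live. Live-cell features from each well were normalised to solvent control wells. A well set counted as deviating when ≥3 of 4 wells lay beyond the 95th percentile of control Euclidean distances, and as reproducible when the median replicate Pearson correlation exceeded the 95th percentile of non-replicates. Phenotypic activity was assigned only when both criteria were met.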

[2] = tested on: A549-CANX-COX4
In short: as §1

[3] = tested on: A549-GM130-SQSTM1
In short: as §1

[4] = tested on: A549-TP53BP1-CLTA
In short: as §1

[5] = tested on: A549-TUBA1B-RELA
In short: as §1

[6] = tested on: HepG2-ACTB-RAB5A
In short: as §1

[7] = tested on: HepG2-CANX-COX4
In short: as §1

[8] = tested on: HepG2-GM130-SQSTM1
In short: as §1

[9] = tested on: HepG2-TP53BP1-CLTA
In short: as §1

[10] = tested on: HepG2-TUBA1B-RELA
In short: as §1

[11] = tested on: WPMY1-ACTB-RAB5A
In short: as §1

[12] = tested on: WPMY1-CANX-COX4
In short: as §1

[13] = tested on: WPMY1-GM130-SQSTM1
In short: as §1

[14] = tested on: WPMY1-TP53BP1-CLTA
In short: as §1

[15] = tested on: WPMY1-TUBA1B-RELA
In short: as §1

Measured: phenotypically active

CC[N+](CC)(CC)CCOc1cccc(OCC[N+](CC)(CC)CC)c1OCC[N+](CC)(CC)CC [gallamine-triethiodide]
inactive: [1] 0 | [2] 0 | [3] 0 | [4] 0 | [5] 0 | [6] 0 | [7] 0 | [8] 0 | [9] 0 | [10] 0 | [11] 0 | [12] 0 | [13] 0 | [14] 0 | [15] 0

CCN(CC)C(C)CN1c2ccccc2Sc2ccccc21 (stereo not given) [profenamine]
inactive: [1] 0 | [2] 0 | [3] 0 | [4] 0 | [5] 0 | [6] 0 | [7] 0 | [8] 0 | [9] 0 | [10] 0 | [11] 0 | [12] 0 | [13] 0 | [14] 0 | [15] 0

CC(C)Cn1c(=O)n(C)c(=O)c2[nH]cnc21
inactive: [1] 0 | [2] 0 | [3] 0 | [4] 0 | [5] 0 | [6] 0 | [7] 0 | [8] 0 | [9] 0 | [10] 0 | [11] 0 | [12] 0 | [13] 0 | [14] 0 | [15] 0

Cc1c(-c2ccccc2)oc2c(C(=O)OCCN3CCCCC3)cccc2c1=O [flavoxate]
inactive: [1] 0 | [2] 0 | [3] 0 | [4] 0 | [5] 0 | [6] 0 | [7] 0 | [8] 0 | [9] 0 | [10] 0 | [11] 0 | [12] 0 | [13] 0 | [14] 0 | [15] 0

Cc1c(-c2cnccn2)ssc1=S [Oltipraz]
inactive: [1] 0 | [2] 0 | [3] 0 | [4] 0 | [5] 0 | [6] 0 | [7] 0 | [8] 0 | [9] 0 | [10] 0 | [11] 0 | [12] 0 | [13] 0 | [14] 0 | [15] 0

CN(C)CCC[C@@]1(c2ccc(F)cc2)OCc2cc(C#N)ccc21 [escitalopram]
inactive: [1] 0 | [2] 0 | [3] 0 | [4] 0 | [5] 0 | [6] 0 | [7] 0 | [8] 0 | [9] 0 | [10] 0 | [11] 0 | [12] 0 | [13] 0 | [14] 0 | [15] 0

OC[C@H]1NC[C@@H](O)[C@@H](O)[C@@H]1O [1-Deoxymannojirimycin hydrochloride]
inactive: [1] 0 | [2] 0 | [3] 0 | [4] 0 | [5] 0 | [6] 0 | [7] 0 | [8] 0 | [9] 0 | [10] 0 | [11] 0 | [12] 0 | [13] 0 | [14] 0 | [15] 0

CCC(NC(C)C)C(O)c1ccc(O)c(O)c1 (stereo not given) [isoetharine]
inactive: [1] 0 | [2] 0 | [3] 0 | [4] 0 | [5] 0 | [6] 0 | [7] 0 | [8] 0 | [9] 0 | [10] 0 | [11] 0 | [12] 0 | [13] 0 | [14] 0 | [15] 0

CN(C)CC/C=C1\c2ccccc2COc2ccc(CC(=O)O)cc21 [olopatadine]
inactive: [1] 0 | [2] 0 | [3] 0 | [4] 0 | [5] 0 | [6] 0 | [7] 0 | [8] 0 | [9] 0 | [10] 0 | [11] 0 | [12] 0 | [13] 0 | [14] 0 | [15] 0

O=C(Cn1ccnc1[N+](=O)[O-])NCc1ccccc1 [benznidazole]
inactive: [1] 0 | [2] 0 | [3] 0 | [4] 0 | [5] 0 | [6] 0 | [7] 0 | [8] 0 | [9] 0 | [10] 0 | [11] 0 | [12] 0 | [13] 0 | [14] 0 | [15] 0

Cc1cccc(Nc2ccccc2C(=O)O)c1C [mefenamic-acid]
inactive: [1] 0 | [2] 0 | [3] 0 | [4] 0 | [5] 0 | [6] 0 | [7] 0 | [8] 0 | [9] 0 | [10] 0 | [11] 0 | [12] 0 | [13] 0 | [14] 0 | [15] 0

NCCC(=O)NCCc1c[nH]cn1 [Carcinine]
inactive: [1] 0 | [2] 0 | [3] 0 | [4] 0 | [5] 0 | [6] 0 | [7] 0 | [8] 0 | [9] 0 | [10] 0 | [11] 0 | [12] 0 | [13] 0 | [14] 0 | [15] 0

From the supplement of paper PMC7411054
